In the antibiotic and cytotoxicity screens of Wong et al. (2023) one finds cytotoxicity call data, which are given here for 69 compounds.

Molecules are shown by their SMILES. About 3,300 (8.5%) of roughly 39,000 compounds were called active. The sample holds actives, similar compounds and a random draw of the others, so the mix is not that of the screen.

This assay deals with HepG2. The experiment in a line: cytotoxicity call (relative viability < 0.9). Conditions: 10 µM.
`NCc1cc(-c2ccccc2Cl)on1`: the cytotoxicity call was “inactive”.

Consider `C[C@H](CO)N1C[C@H](C)[C@@H](CN(C)S(C)(=O)=O)Oc2ccc(NC(=O)C3CCCCC3)cc2CC1=O`, for which the cytotoxicity call was “inactive”.

Take `C[C@H](CO)N1C[C@H](C)[C@H](CN(C)Cc2ccc(Oc3ccccc3)cc2)Oc2cc(Br)ccc2S1(=O)=O`: the cytotoxicity call is “inactive”.

Regarding `C[C@@H]1CN([C@H](C)CO)C(=O)Cc2cc(NS(=O)(=O)c3ccc(F)cc3)ccc2O[C@@H]1CN(C)Cc1ccc(Oc2ccccc2)cc1`, the cytotoxicity call was “active”.

As for `C[C@H](CO)N1C[C@H](C)[C@H](CN(C)Cc2ccc(-c3ccccc3)cc2)Oc2ccc(NC(=O)Cc3cn(C)c4ccccc34)cc2C1=O`, the cytotoxicity call was “active”.

For the compound `Cc1cc(C(=O)Nc2cccc3c2O[C@@H](CN(C)S(=O)(=O)c2cccs2)[C@@H](C)CN([C@H](C)CO)C3=O)n(C)n1`, the cytotoxicity call is “inactive”.

Regarding `CN(C)CC(=O)N1CC(=O)N2[C@@H](CO)[C@@H](c3ccc(C#Cc4cccnc4)cc3)[C@@H]2C1`, the cytotoxicity call is “inactive”.

As to `C[C@@H]1CN([C@@H](C)CO)C(=O)c2cc(NC(=O)Nc3ccc(F)cc3)ccc2O[C@H]1CN(C)Cc1ccc(C(F)(F)F)cc1`, the cytotoxicity call is “active”.

Consider `O=C(C[C@H]1CC[C@H]2[C@@H](COC[C@H](O)CN2C(=O)Nc2cccc(Cl)c2)O1)NCc1ccccc1F`, for which the cytotoxicity call was “inactive”.

Take `O=C(CCCCCCC(=O)N/N=C/[C@@H](O)[C@H](O)[C@H](O)CO)NO`: the cytotoxicity call was “inactive”.

In the case of `C[C@H](CO)N1C[C@H](C)[C@@H](CN(C)C(=O)Nc2ccc(C(F)(F)F)cc2)OCCCC[C@H](C)Oc2ccc(NC(=O)Cc3ccccc3)cc2C1=O`, the cytotoxicity call was “inactive”.

Take `C[C@H](CO)N1C[C@H](C)[C@H](CN(C)C(=O)CCC(F)(F)F)OCCCC[C@H](C)Oc2ccc(NC(=O)Cc3ccccc3)cc2C1=O`: the cytotoxicity call was “inactive”.

`CC(C)(C)OC(=O)C[C@H]1CC=CC[C@@H](CC(=O)NCCO)C(=O)N[C@@H](Cc2ccccc2)COC1=O`: the cytotoxicity call is “inactive”.

Consider `O=C(c1ccc(Cl)cc1)c1coc2c1cc(O)c1ccccc12`, for which the cytotoxicity call was “active”.

Take `Cc1ccc(S(=O)(=O)N(C)C[C@H]2Oc3ccc(NC(=O)NC(C)C)cc3C(=O)N([C@@H](C)CO)C[C@@H]2C)cc1`: the cytotoxicity call is “inactive”.

In the case of `C[C@@H]1CN([C@@H](C)CO)C(=O)Cc2cc(NS(=O)(=O)c3ccc(F)cc3)ccc2O[C@@H]1CN(C)Cc1ccncc1`, the cytotoxicity call was “inactive”.

In the case of `C[C@@H]1CN([C@@H](C)CO)C(=O)c2cc(NC(=O)CCC(F)(F)F)ccc2O[C@@H](C)CCCCO[C@H]1CN(C)Cc1ccc(C(F)(F)F)cc1`, the cytotoxicity call was “inactive”.

On to `O=C(C[C@H]1CC[C@H]2[C@@H](COC[C@H](O)CN2C(=O)Nc2ccc(Cl)cc2)O1)NC1Cc2ccccc2C1`, for which the cytotoxicity call is “inactive”.

On to `CCC(=O)N[C@@H]1C=C[C@@H](CC(=O)OC)O[C@@H]1CO`, for which the cytotoxicity call was “inactive”.

Consider `C[C@@H]1CN([C@H](C)CO)C(=O)c2cc(NC(=O)NC3CCCCC3)ccc2O[C@@H]1CN(C)C(=O)Nc1cccc2ccccc12`, for which the cytotoxicity call was “inactive”.

`C[C@@H]1CN([C@@H](C)CO)C(=O)Cc2cc(NC(=O)Nc3ccc(C(F)(F)F)cc3)ccc2O[C@@H]1CN(C)C(=O)NC1CCCCC1`: the cytotoxicity call was “active”.

Regarding `C[C@@H]1CN([C@H](C)CO)C(=O)c2cc(NC(=O)Nc3ccc(F)cc3)ccc2O[C@@H](C)CCCCO[C@@H]1CN(C)Cc1ccc(C(=O)O)cc1`, the cytotoxicity call was “inactive”.

As for `C[C@H]1CN([C@@H](C)CO)C(=O)c2cc(NC(=O)Nc3ccccc3)ccc2O[C@H]1CN(C)Cc1ccc(-c2ccccc2)cc1`, the cytotoxicity call is “inactive”.

For the compound `Cc1ccc(S(=O)(=O)N(C)C[C@@H]2Oc3c(NS(=O)(=O)c4cn(C)cn4)cccc3C(=O)N([C@@H](C)CO)C[C@@H]2C)cc1`, the cytotoxicity call was “inactive”.

Take `COc1ccc(-c2coc3c(OC)c(OC)cc(O)c3c2=O)cc1`: the cytotoxicity call was “inactive”.

Regarding `C[C@H]1CCCCO[C@@H](CN(C)C(=O)NC2CCCCC2)[C@@H](C)CN([C@@H](C)CO)C(=O)c2cc(NC(=O)NC3CCCCC3)ccc2O1`, the cytotoxicity call is “inactive”.

For `COc1cc(C(=O)NCc2ccc(OCCN(C)C)cc2)cc(OC)c1OC.Cl`, the cytotoxicity call is “inactive”.

`COc1ccc(CN(C)C[C@@H]2OCCCC[C@@H](C)Oc3ccc(NS(=O)(=O)c4ccc(OC)cc4)cc3C(=O)N([C@H](C)CO)C[C@H]2C)cc1`: the cytotoxicity call is “inactive”.

`C[C@@H]1CN([C@H](C)CO)C(=O)Cc2cc(NC(=O)Cn3cnnn3)ccc2O[C@H]1CN(C)S(=O)(=O)c1ccc(F)cc1`: the cytotoxicity call was “inactive”.

For the compound `C[C@H](CO)N1C[C@H](C)[C@@H](CN(C)Cc2ccc(C(=O)O)cc2)Oc2c(NC(=O)C3CC3)cccc2C1=O`, the cytotoxicity call is “inactive”.

For `C[C@@H]1CCCCO[C@H](CN(C)CC2CC2)[C@H](C)CN([C@@H](C)CO)C(=O)c2cc(NC(=O)Nc3ccc(C(F)(F)F)cc3)ccc2O1`, the cytotoxicity call was “active”.

For `C[C@@H]1CN([C@H](C)CO)C(=O)c2cc(NC(=O)Nc3cccc4ccccc34)ccc2O[C@H]1CN(C)CC1CCCCC1`, the cytotoxicity call is “active”.

Consider `COc1ccc(NC(=O)Nc2cccc3c2O[C@H](CN(C)Cc2ccc(C(=O)Nc4ccccc4N)cc2)[C@@H](C)CN([C@@H](C)CO)C3=O)cc1`, for which the cytotoxicity call is “inactive”.

Regarding `Cc1ccc(S(=O)(=O)N(C)C[C@H]2Oc3ccc(NS(=O)(=O)c4ccccc4)cc3CC(=O)N([C@H](C)CO)C[C@@H]2C)cc1`, the cytotoxicity call is “inactive”.

Take `C[C@H](CO)N1C[C@H](C)[C@H](CN(C)Cc2ccc3c(c2)OCO3)OCCCC[C@H](C)Oc2ccc(NC(=O)NC3CCCCC3)cc2C1=O`: the cytotoxicity call is “active”.

As to `C[C@@H]1CCCCO[C@@H](CN(C)C(=O)c2ccncc2)[C@@H](C)CN([C@@H](C)CO)C(=O)c2cc(NS(=O)(=O)c3cn(C)cn3)ccc2O1`, the cytotoxicity call was “inactive”.

`C[C@@H]1CN([C@H](C)CO)C(=O)c2cccc(NS(=O)(=O)c3cn(C)cn3)c2O[C@H]1CN(C)S(=O)(=O)c1ccc(Cl)cc1`: the cytotoxicity call is “inactive”.

For `COc1ccc(CN(C)C[C@@H]2OCCCC[C@H](C)Oc3ccc(NC(=O)Nc4ccc5c(c4)OCO5)cc3C(=O)N([C@H](C)CO)C[C@@H]2C)cc1`, the cytotoxicity call is “inactive”.

On to `COc1ccc(COC[C@]23NC(=S)N[C@H](c4ccccc4O2)[C@H]3CO[Si](C)(C)C(C)(C)C)cc1`, for which the cytotoxicity call was “inactive”.

As for `COc1ccc(NC(=O)Nc2ccc3c(c2)C(=O)N([C@@H](C)CO)C[C@H](C)[C@H](CN(C)C(=O)Nc2ccc(C(F)(F)F)cc2)OCCCC[C@H](C)O3)cc1`, the cytotoxicity call is “inactive”.

In the case of `C[C@@H]1CN([C@@H](C)CO)C(=O)Cc2cc(NC(=O)Nc3ccc(C(F)(F)F)cc3)ccc2O[C@@H]1CN(C)Cc1ccccc1`, the cytotoxicity call is “active”.

In the case of `COc1ccc(CN(C)C[C@H]2OCCCC[C@H](C)Oc3ccc(NC(=O)NC4CCCCC4)cc3C(=O)N([C@@H](C)CO)C[C@H]2C)cc1`, the cytotoxicity call was “active”.

As to `C[C@H]1CN([C@@H](C)CO)C(=O)c2cccc(NC(=O)Nc3ccccc3)c2O[C@H]1CN(C)Cc1ccc(-c2ccccc2)cc1`, the cytotoxicity call was “inactive”.

For `O[C@@H](CCl)CN1CC[N+]2(CC1)CC[N+]1(CCN(C[C@@H](O)CCl)CC1)CC2`, the cytotoxicity call is “inactive”.

As for `COc1ccc(CNS(=O)(=O)N(C)C)cc1`, the cytotoxicity call was “inactive”.

In the case of `C[C@H](CO)N1C[C@H](C)[C@H](CN(C)Cc2ccccc2)Oc2ccc(NC(=O)Nc3cccc4ccccc34)cc2C1=O`, the cytotoxicity call was “inactive”.

For `C[C@H]1CN([C@@H](C)CO)C(=O)c2cc(NS(=O)(=O)c3cccs3)ccc2O[C@@H]1CN(C)S(=O)(=O)c1ccccc1`, the cytotoxicity call is “inactive”.

`CC(C)NC(=O)Nc1ccc2c(c1)C(=O)N([C@@H](C)CO)C[C@H](C)[C@@H](CN(C)Cc1ccc(Cl)c(Cl)c1)OCCCC[C@H](C)O2`: the cytotoxicity call was “inactive”.

Regarding `CCNC(=O)C[C@@H]1CC[C@H]2[C@@H](COc3ccc(NS(=O)(=O)c4ccccc4C)cc3C(=O)N2C)O1`, the cytotoxicity call is “inactive”.

As for `COc1cccc(S(=O)(=O)N(C)C[C@H]2Oc3ncc(C#CCC(C)C)cc3C(=O)N([C@H](C)CO)C[C@@H]2C)c1`, the cytotoxicity call was “active”.

On to `C[C@@H](O)C#Cc1cnc2c(c1)C(=O)N([C@@H](C)CO)C[C@H](C)[C@@H](CN(C)C(=O)CN1CCOCC1)O2`, for which the cytotoxicity call is “inactive”.

In the case of `C[C@@H]1CN([C@H](C)CO)C(=O)Cc2cc(NS(=O)(=O)c3cccs3)ccc2O[C@@H]1CN(C)S(C)(=O)=O`, the cytotoxicity call was “inactive”.

As to `C[C@@H]1CN([C@@H](C)CO)C(=O)c2cc(NS(=O)(=O)c3cccs3)ccc2O[C@H]1CN(C)Cc1ccc(Cl)c(Cl)c1`, the cytotoxicity call is “inactive”.

For `CN(C)CCOc1c(Br)cc(/C=C/C(=O)NCCCOc2c(Br)cc(CCN(C)C)cc2Br)cc1Br`, the cytotoxicity call is “active”.

On to `CC1=C(CCC(=O)O)c2cc3[nH]c(cc4nc(cc5[nH]c(cc1n2)c(C)c5C(C)O)C(C)=C4C(C)O)c(C)c3CCC(=O)O` (centres undefined), for which the cytotoxicity call is “active”.

Regarding `CCN[C@H]1CCS(=O)(=O)C1`, the cytotoxicity call is “inactive”.

For `C[C@H](CO)N1C[C@H](C)[C@@H](CN(C)S(=O)(=O)c2ccc(Cl)cc2)Oc2ccc(NS(C)(=O)=O)cc2CC1=O`, the cytotoxicity call was “inactive”.

Regarding `C[C@@H]1CN([C@@H](C)CO)C(=O)c2cc(NC(=O)Cn3cnnn3)ccc2O[C@@H]1CN(C)S(C)(=O)=O`, the cytotoxicity call was “inactive”.

As to `Cn1c(=O)c2[nH]cnc2n(C)c1=O.NCCN`, the cytotoxicity call is “inactive”.

As for `CC(C)CCC[C@@H](C)[C@H]1CC[C@H]2[C@@H]3C[C@@H](O)[C@@]4(O)C[C@@H](O)CC[C@]4(C)[C@H]3CC[C@]12C` [CHOLESTAN-3beta,5alpha,6beta-TRIOL ], the cytotoxicity call is “active”.

Take `Cc1ccc(S(=O)(=O)N(C)C[C@@H]2Oc3ncc(C#Cc4ccccc4)cc3C(=O)N([C@H](C)CO)C[C@@H]2C)cc1`: the cytotoxicity call is “inactive”.

With `C[C@H]1CN([C@@H](C)CO)C(=O)c2cc(NS(=O)(=O)c3cn(C)cn3)ccc2O[C@@H]1CN(C)CC1CC1`, the cytotoxicity call was “inactive”.

With `COC(=O)c1c(C(=O)OC)c2n(c(=O)c1-c1ccccc1)[C@@H]1c3ccccc3O[C@@](COCc3ccc(OC)cc3)([C@@H]1COC(=O)c1ccccc1)N2C`, the cytotoxicity call is “inactive”.

As to `C[C@@H]1CCCCO[C@@H](CN(C)Cc2ccc(C(F)(F)F)cc2)[C@H](C)CN([C@H](C)CO)C(=O)c2cc(NC(=O)CCCN(C)C)ccc2O1`, the cytotoxicity call was “inactive”.

As to `C[C@@H]1CCCCO[C@H](CN(C)CC2CCCCC2)[C@H](C)CN([C@H](C)CO)C(=O)c2cc(NS(=O)(=O)c3ccccc3)ccc2O1`, the cytotoxicity call was “inactive”.

On to `C[C@H](CO)N1C[C@H](C)[C@H](CN(C)C(=O)NC2CCCCC2)OCCCC[C@H](C)Oc2ccc(NC(=O)Nc3ccccc3)cc2C1=O`, for which the cytotoxicity call was “inactive”.

As for `C[C@@H]1CN([C@H](C)CO)C(=O)c2cccc(NC(=O)c3ccncc3)c2O[C@H]1CN(C)C(=O)Nc1ccc2c(c1)OCO2`, the cytotoxicity call is “inactive”.

With `COCC(=O)N1C[C@H](C)[C@@H](OC)CN(C)C(=O)c2ccc(NC(=O)c3ccc(F)cc3)cc2OC[C@H]1C`, the cytotoxicity call is “inactive”.

Take `C[C@H](CO)N1C[C@H](C)[C@@H](CN(C)Cc2ccc(-c3ccccc3)cc2)Oc2ccc(NC(=O)CCC(F)(F)F)cc2CC1=O`: the cytotoxicity call is “inactive”.
